From the OligoGym collection
Also: reference of the scale not given here.

These sequences were tested against SLC9A10 (assay: pooled miR-30 sensor sort-seq; sequence = guide strand). Details: shRNA.
In the case of TTTATGTTTAGGAACAAACTTT, the sensor-assay potency score (higher = more potent) is reported as -0.563. TTCGTAACAGACAATCTTCTAC gave a sensor-assay potency score (higher = more potent) of 0.0134. With TAACATTTCTTTCTTCTTGAAT the sensor-assay potency score (higher = more potent) was -0.801. For TAGTCTTTGGTCAAAATCCATA, the sensor-assay potency score (higher = more potent) was -1.27. For TATCGGAAAATCTTTCTCCTTT, the sensor-assay potency score (higher = more potent) was -0.118. TACAGTTGAACTTTGTCCCCAG was tested, and the sensor-assay potency score (higher = more potent) was 0.193. Sequence TATGATTGACATCATCACCAAA has a sensor-assay potency score (higher = more potent) of -0.934. TATATGAACAAATTCCACCCAC was tested, and the sensor-assay potency score (higher = more potent) was -0.00398.

Each sequence was assayed against SLC9A5 in the same assay as above. Details: shRNA.
Sequence TTCTCTGTCTCTGAACTGTCGC has a sensor-assay potency score (higher = more potent) of -0.349. For AAGTTGTCAAAGAACAGCCTGC, the sensor-assay potency score (higher = more potent) was -0.191. Work on TACAAGTCCAGCCTGCTGCAAG yielded a sensor-assay potency score (higher = more potent) of -0.602. TTAAGCAACAGGCCTGAACTGA gave a sensor-assay potency score (higher = more potent) of -1.07. TAGAGCGTGGATCAGAAGGTAG was tested, and the sensor-assay potency score (higher = more potent) was -0.999. Work on AAGGTCTAGACTTAGACCCAGA yielded a sensor-assay potency score (higher = more potent) of -1.07. TCTGTCTCTGAACTGTCGCTCT gave a sensor-assay potency score (higher = more potent) of 0.00832. TTACTTTCCGAGACAGGTGAAA gave a sensor-assay potency score (higher = more potent) of -0.787. TATCACAGCAGCTGTGTCCTGA was tested, and the sensor-assay potency score (higher = more potent) was 0.318. Work on TTGAACTGGATGCACCAGTGGG yielded a sensor-assay potency score (higher = more potent) of -0.899. TTCTGCTGGAAGACCTCCTTGT was tested, and the sensor-assay potency score (higher = more potent) was 0.342. Work on TTGTCAAAGAACAGCCTGCTAG yielded a sensor-assay potency score (higher = more potent) of -0.67.

The sequences below were run against SLC9A7 in the same assay as above. Details: shRNA.
Work on TCTTCTTTAAGCTGTATCCAGC yielded a sensor-assay potency score (higher = more potent) of -0.509. Sequence TTGGTTATCGTACACCTGGGGA has a sensor-assay potency score (higher = more potent) of -0.959. TTGAAAGCTGTCGTTGTTGGGT gave a sensor-assay potency score (higher = more potent) of -0.0314. With TTTATCTGAGAGCTGTCCCATA the sensor-assay potency score (higher = more potent) was -0.106. In the case of TTCATTCTGGTCCTCTTCGGAG, the sensor-assay potency score (higher = more potent) is reported as -1.15. Sequence TACAACACCTGTAAATCCGCAG has a sensor-assay potency score (higher = more potent) of -0.278. In the case of TATTCGAAGAACTTTCCGCTGA, the sensor-assay potency score (higher = more potent) is reported as 0.32. Work on TTAAGCTGTATCCAGCATGAAA yielded a sensor-assay potency score (higher = more potent) of -1.54. For TAATGAAGCATGAAACAGCAGT, the sensor-assay potency score (higher = more potent) was -0.713. TTTGGTAAACTTAGTCACGTTG was tested, and the sensor-assay potency score (higher = more potent) was -0.343. TAAGACTTGAAAGCTGTCGTTG was tested, and the sensor-assay potency score (higher = more potent) was 0.00174. TCGACTTCTTGATTCCACCGAC showed a sensor-assay potency score (higher = more potent) of 0.212.

What follows are sequences tested against SLCO4C1 in the same assay as above. Details: shRNA.
TTGAATAATATTATCACAGAAT showed a sensor-assay potency score (higher = more potent) of -0.992. Work on TTAACTACAATACCTTGCGTGA yielded a sensor-assay potency score (higher = more potent) of -0.96. TTTGTAAATATGATTGTCCATA gave a sensor-assay potency score (higher = more potent) of -1.19. Sequence TAATATTCAAGTATGCTGCTTC has a sensor-assay potency score (higher = more potent) of 0.868. Sequence TAGACTAATATATTTGTTCAGT has a sensor-assay potency score (higher = more potent) of -0.742. TTGTCTGTGATTAACACACCTT was tested, and the sensor-assay potency score (higher = more potent) was -0.412. Work on TTGAACTTCAATACTTTTCCTA yielded a sensor-assay potency score (higher = more potent) of 0.743. TAACTTTACAAGTAACACTTAT gave a sensor-assay potency score (higher = more potent) of -0.974.
